# In ChEMBL document CHEMBL4513146, “CO-ADD screening of Karazin Kharkiv National University (Ukraine) compounds”:
# Entries with a potency or affinity are not part of this list.
# How the values were obtained:
# [1] = system: Klebsiella pneumoniae; details: Concentration 32 ug.mL-1;; ASSAY_TEST Inhibition of Bacterial Growth; detection method Absorption (OD600); MEDIA CAMHB; plate type 384well; NBS; CORNING #3640; time 18 hr
# [2] = system: Candida albicans; details: Concentration 32 ug.mL-1; ASSAY_TEST Inhibition of Fungal Growth; detection method Absorption (OD530)
# [3] = system: Cryptococcus neoformans; details: Concentration 32 ug.mL-1; ASSAY_TEST Inhibition of Fungal Growth; detection method Resazurin; Absorption (OD600-OD570); plate type 384well; NBS; CORNING #3640
SMILES,Inhibition [1],Inhibition [2],Inhibition [3]
COc1ccc(C(C)NC(=O)CCc2nnc3ccc(-c4ccc(C)c(C)c4)nn23)cc1OC (stereo not given),11.56%,3.04%,-6.29%
Cc1ccc(NC(=O)Cn2nc3c(SC4CCCCC4)nccn3c2=O)cc1,5.75%,-2.16%,-28.82%
Cc1ccc(NC(=O)CSc2nnc3c4cc(-c5ccccc5)nn4ccn23)c(C)c1,-1.1%,4.18%,-18.24%
O=c1n(Cc2ccc3c(c2)OCO3)nc2ccc(-c3ccccc3)nn12,13.28%,2.43%,-7.16%
CCCCOc1ccc(-c2cc3c4nnc(SCC(=O)Nc5ccc(Cl)cc5)n4ccn3n2)cc1,11.84%,2.71%,-15.55%
COc1ccc(-c2cc3c4nnc(SCC(=O)Nc5ccc(C)c(F)c5)n4ccn3n2)cc1,1.13%,19.06%,-5.86%
COc1cccc(Cn2nc3c(=O)n(-c4cccc(Cl)c4C)ccn3c2=O)c1,-11.12%,6.64%,-14.85%
CCOC(=O)c1cccc(NC(=O)Cn2nc3c(Oc4cccc(C)c4C)nccn3c2=O)c1,-1.37%,-0.11%,-1.74%
COc1cccc(Sc2nc3ccccc3n3c(=O)n(CC(=O)Nc4ccc(C)cc4)nc23)c1,9.1%,4.31%,-30.42%
CC(C)c1nnc2c(SCC(=O)Nc3ccccc3Br)nc3ccccc3n12,12.82%,4.2%,-6.3%
O=C(Cn1nc2c(Oc3ccccc3)nccn2c1=O)Nc1ccccc1Cl,5.8%,-0.88%,-12.94%
CCc1ccccc1Sc1nccn2c(=O)n(CC(=O)Nc3cccc(C)c3)nc12,4.48%,-0.7%,-3.25%
COc1ccc(-c2cc3c4nn(CC(=O)Nc5ccccc5)c(=O)n4ccn3n2)cc1,8.66%,6.28%,-7.06%
CCc1nnc2c(S(=O)(=O)N(Cc3cccc(C)c3)c3ccc(C(C)C)cc3)cccn12,14.47%,4.99%,-9.13%
CCc1ccc(Cn2c(=O)c3sccc3n3c(SCc4cccc(C(F)(F)F)c4)nnc23)cc1,8.34%,1.88%,-21.14%
Cc1ccc(Cn2nc3c(=O)n(-c4ccc(C)c(C)c4)ccn3c2=O)cc1,14.01%,3.7%,-17.46%
COC(=O)c1sccc1NC(=O)Cn1nc2c(Oc3ccc(C)cc3)nc3ccccc3n2c1=O,13.09%,3.6%,-31.95%
Cc1cc2nn(CC(=O)Nc3ccc(F)cc3)c(=O)n2c(Nc2ccccc2C)n1,4.2%,1.24%,-11.54%
COc1cccc(Oc2nccn3c(=O)n(CC(=O)Nc4ccc5c(c4)OCO5)nc23)c1,7.21%,1.19%,-8.5%
O=S(=O)(c1ccc2nncn2c1)N(Cc1cccc(F)c1)c1ccc(F)c(F)c1,13.11%,5.52%,-5.3%

SMILES,Inhibition [1],Inhibition [2],Inhibition [3]
Cc1nnc2ccc(S(=O)(=O)N(Cc3ccc(F)cc3)c3ccc(Cl)cc3)cn12,9.19%,1.14%,-10.26%
COc1cccc(Cn2nc3ccc(-c4ccccc4)nn3c2=O)c1,7.25%,2.39%,-3.25%
O=c1c2nnc(SCc3ccccc3)n2ccn1-c1ccc(Br)cc1,7.85%,5.19%,-7.93%
COc1cc(NC(=O)Cn2nc3c(SC4CCCCC4)nccn3c2=O)cc(OC)c1,18.11%,13.52%,-27.94%
Cc1cc(C)cc(Nc2nc(C)cc3nn(CC(=O)Nc4ccc(C)c(F)c4)c(=O)n23)c1,19.17%,3.06%,-10.1%
CCCCn1c(=O)c2sccc2n2c(CCC(=O)NC(C)C34CC5CC(CC(C5)C3)C4)nnc12 (stereo not given),12.08%,-2.51%,-27.66%
CCC(C)NC(=O)CCn1c(=O)c2ccccc2n2c(=O)n(CC(=O)NCc3cccs3)nc12 (stereo not given),12.47%,0.11%,-24.13%
O=S(=O)(c1cccn2cnnc12)N(Cc1ccc(F)cc1)c1ccc(F)c(F)c1,4.99%,2.27%,-6.23%
Cc1cc(C)c(NC(=O)Cn2nc3n(C)c(=O)c4c(c(-c5ccccc5)cn4C)n3c2=O)c(C)c1,4.68%,0.24%,-1.33%
CCN(C(=O)Cn1nc2cc(C)nc(Nc3ccc(C)c(F)c3)n2c1=O)c1ccccc1,13.32%,0.56%,-6.91%
CC1CCCN(c2nccn3c(=O)n(CC(=O)Nc4ccc(F)cc4F)nc23)C1 (stereo not given),-1.65%,1.98%,-8.2%
Cc1cccc(Oc2nccn3c(=O)n(CC(=O)N4CCN(c5ccccc5F)CC4)nc23)c1C,-1.33%,1.02%,-17.84%
CCOc1ccc(NC(=O)Cn2nc3c(Oc4cccc(OC)c4)nccn3c2=O)cc1,14.7%,3.56%,-8.08%
COc1ccc(CNC(=O)CSc2nnc3c4cc(-c5ccccc5)nn4ccn23)cc1,15.76%,0.38%,-28.39%
CCCc1nnc2c(=O)n(CC(=O)Nc3cccc(Br)c3)c3ccccc3n12,0.59%,0.12%,-38.92%
O=C(CSc1nnc2c(=O)n(-c3ccccc3)ccn12)Nc1ccc(F)cc1,3.51%,4.29%,-7.32%
Cc1cccc(Oc2nc3ccccc3n3c(=O)n(CC(=O)Nc4cccc(C#N)c4)nc23)c1C,4.26%,5.6%,-21.56%
Cc1ccc(CSc2nnc3c(=O)n(-c4ccc(Br)cc4)ccn23)cc1,11.07%,8.75%,-7.86%
COc1cccc(-n2ccn3c(SCC(=O)Nc4ccc5c(c4)OCCO5)nnc3c2=O)c1,14.27%,3.13%,-26.1%
COc1ccccc1-n1ccn2c(SCc3cc(C)ccc3C)nnc2c1=O,16.48%,0.1%,-7.82%

SMILES,Inhibition [1],Inhibition [2],Inhibition [3]
Cc1ccc(C(=O)C(C)Sc2nnc3c(=O)n(-c4ccc(F)c(F)c4)ccn23)cc1C (stereo not given),-0.54%,2.5%,-3.72%
COc1ccc(NC(=O)Cn2nc3c(Oc4ccccc4)nccn3c2=O)cc1OC,4.37%,1.92%,-7.08%
CC(=O)c1ccc(NC(=O)Cn2nc3ccc(-c4ccc(C)cc4)nn3c2=O)cc1,11.92%,4.12%,-11.07%
Cc1ccc(S(=O)(=O)Nc2ccc3nnc(-c4ccccc4)n3n2)cc1C,0.88%,0.52%,-4.99%
COc1ccc(NC(=O)CSc2nnc3ccc(C(=O)Nc4cccc(F)c4)cn23)cc1,4.36%,3.08%,-2.63%
Cc1cc(C)cc(Nc2nc(C)cc3nn(CC(=O)NC4CCCC4)c(=O)n23)c1,17.93%,3.67%,-8.76%
O=c1c2sccc2n2c(=O)n(Cc3ccc(F)cc3)nc2n1CCc1ccccc1,5.57%,0.78%,-5%
Cc1ccc(-c2cc3c4nn(CC(=O)NC5CCCC5)c(=O)n4ccn3n2)cc1C,3.15%,6.8%,-13.73%
COc1ccc(Cl)cc1NC(=O)CSc1nnc2c(=O)n(-c3ccccc3)ccn12,11.41%,3.46%,-20.14%
N#CCn1nc2n(CCC(=O)NC3CCCCC3)c(=O)c3ccccc3n2c1=O,0.53%,1.95%,1.45%
O=C(CSc1nnc2ccc(C(=O)Nc3cccc(F)c3)cn12)Nc1ccc(F)c(F)c1,2.94%,5.97%,-3.04%
COc1ccc(NC(=O)Cn2nc3c4cc(-c5ccc(C)cc5)nn4ccn3c2=O)cc1Cl,-5.12%,9.96%,-15.26%
CCCCOc1ccc(-c2cc3c4nnc(SCC(=O)Nc5ccc(OC)cc5)n4ccn3n2)cc1,6.75%,3.4%,-13.28%
Cc1ccc(-n2ccn3c(=O)n(Cc4ccccc4Cl)nc3c2=O)cc1C,4.31%,3.38%,-10.75%
CCOc1ccccc1NC(=O)Cn1nc2c(SC3CCCCC3)nccn2c1=O,10.39%,5.31%,-21.42%
COc1cc(NC(=O)C(C)Sc2nnc3c(=O)n(-c4ccc(F)cc4)ccn23)cc(OC)c1 (stereo not given),6.23%,7.68%,-7.14%
Cc1nnc2ccc(S(=O)(=O)N(Cc3ccccc3F)c3cccc(F)c3)cn12,4.31%,10.13%,-4.32%
COc1ccc(-c2cc3c4nnc(CCC(=O)NCc5cccs5)n4ccn3n2)cc1,6.72%,-0.32%,-11.02%
COc1cccc(Sc2nc3ccccc3n3c(=O)n(CC(=O)Nc4cc(C)cc(C)c4)nc23)c1,4.15%,5.74%,-11.67%
COc1ccc(N2CCN(C(=O)Cn3nc4ccc(-c5ccc(Cl)cc5)nn4c3=O)CC2)cc1,-0.61%,7.77%,-9.26%
